Rows were chosen to be rich in hits. Some 1.9% of all compounds tested hit in one or more screens of this group.
Menin-MLL FL inh = displaces fluorescein MLL peptide from human menin; Fluorescence polarization, fluorescein-MLL peptide displacement from menin; FP activity change, % at 61.4 µM; 290,000 tested, under 10 active; active means well fitted curve in the direction sought with a large enough effect in the polarisation, not every such curve was filed as active; inconclusive means small, poorly fitted or top-dose-only effect, or effect the other way, or a change in a side signal; inactive means no such curve, though single readings can be large or run the other way; the % refers to the polarisation
MLL CXXC-DNA inh = MLL CXXC-DNA interaction inhibition; Potency, µM (titrated, usually from 115 µM), hits mostly inhibitors; 0.037% of 290,000 active; MLL-CXXC / FITC-HOXA9 DNA fluorescence polarization; Q03164; active means well fitted inhibition curve with a large enough effect in the polarisation, with a control signal flat, not every such curve was filed as active; inconclusive means small, poorly fitted or top-dose-only effect, or effect the other way, or a change in a side signal; inactive means no such curve, though single readings can be large or run the other way; the % refers to the polarisation
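Fluorescence polarization: 7 uM MLL-CXXC (stock) preincubated 5 min with compounds, then 50 nM fluorescein-HOX-A9 DNA (stock) added; 30 min ambient. Buffer 50 mM Tris-HCl pH 7.5, 50 mM NaCl, 1 mM DTT, 0.05% BSA.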
PINK1 modulator = changes PINK1 expression; PINK1 immunofluorescence, high-content cytometry, 24 h; Potency, µM (titrated, usually from 76.6 µM), hits mostly activators; 0.2% of 410,000 active; AID 624263; active means well fitted activation curve with a large enough effect; inconclusive means small, poorly fitted or top-dose-only effect; cell line not stated here; further: nearly all actives have a fitted effect of over 65% in size
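Readout is PINK1 immunofluorescence, quantified alongside mitochondrial, cell and nuclear markers by laser-scanning microplate cytometry. Cells from a stable line were exposed to compound titrations (5 concentrations) for 24 hours, with CCCP controls.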
Menin-MLL TR inh = displaces Texas Red mutant MLL peptide from human menin. O00255. Menin + Texas Red MLL mutant peptide, fluorescence polarization. Potency, µM (highest dose often 61.6 µM), usual class: inhibitors. 0.23% of 270,000 active. AID 1768; active means well fitted inhibition curve with a large enough effect in the polarisation, with a control signal flat, not every such curve was filed as active; inconclusive means small, poorly fitted or top-dose-only effect, or effect the other way, or a change in a side signal; inactive means no such curve, though single readings can be large or run the other way; the % refers to the polarisation
ClpP mod = qHTS Assay for Activators of ClpP | Potency, µM (titrated, usually from 57.5 µM) | purified B. subtilis ClpP, FRET peptide cleavage, 20 min | 1.9% of 340,000 active | ATP-dependent Clp protease proteolytic subunit (Bacillus subtilis (strain 168)), P80244; active means well fitted falling curve with a large enough effect; inconclusive means small, poorly fitted or top-dose-only effect; inactive means no such curve, though single readings can be large or run the other way; further: the source files actives as falling curves though it sought activators and does not explain the sign; nearly all actives have a fitted effect of over 65% in size
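FRET quenching reversal measured ClpP activation: 10 microg/mL B. subtilis ClpP at pH 8 with the FRET-FV decapeptide, read at 430 nm after 320 nm excitation. The 20-min minus 0-min signal was scaled between DMSO/no-enzyme wells and ADEP (5.8 microM final).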
Epigenetic reg = derepresses silenced GFP reporter in murine cells; Potency, µM (series often up to 53.9 µM), actives largely listed as activators; AID 1865; murine LDR cells, GFP reporter derepression, 30 h; 0.2% of 280,000 active; active means well fitted activation curve with a large enough effect; inconclusive means small, poorly fitted or top-dose-only effect; further: nearly all actives have a fitted effect of over 60% in size
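Derepression of a silenced CMV-GFP reporter in murine LDR cells is scored by enumerating GFP-positive cells with a laser-scanning microplate cytometer after 30 hours of treatment at 37 C.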
A number is an active result; n = inactive; u = inconclusive; x = no result shown; ! = not confirmed by another sample; [ ] = another dose, or the depositor's remark.

SMILES	Menin-MLL FL inh	MLL CXXC-DNA inh	PINK1 modulator	Menin-MLL TR inh	ClpP mod	Epigenetic reg
CCOc1ccc(C(NC(=O)CC)c2c(O)ccc3ccccc23)cc1 (configuration not stated)	n	n	n	n	u	x
CC(C)(C)NC1=NCCNC(c2ccccc2)=C1	x	x	n	x	n	x
CCOC(=O)c1[nH]c2ccccc2c1NC(=O)c1ccccc1F	x	x	n	x	n	n
CCOC(=O)CCSc1nc(C)c2cc(C)c(C)cc2n1	n	n	n	n	n	n
O=C1CN(C(=O)c2ccccc2F)C(c2ccccc2)c2cc(F)ccc2N1 (configuration not stated)	n	n	n	n	n	x
O=C(NNC(=S)Nc1cccc(C(F)(F)F)c1)c1ccccc1Cl	n	n	u	u	n	n
Cc1cc(=O)oc2cc(OCC(O)CN3CCN(c4ccccc4)CC3)ccc12 (configuration not stated)	n	n	n	n	31.6µM	n
CCC(C)Sc1cccc(-c2nc3cc(C)ccn3c2NC2CCCCC2)c1 (configuration not stated)	x	x	14.1µM	x	14.1µM!	x
COc1ccc([N+](=O)[O-])cc1NC(=O)c1ccccc1SC	n	n	n	n	28.2µM	n
COc1cccc(C2(CC(=O)N3CCN(c4ccccn4)CC3)CC(=O)N(C3CCCC3)C2=O)c1 (configuration not stated)	x	x	n	x	x	x
CCC1(C2CCN(C(=O)c3ccc4ccccc4c3)CC2)NC(=O)N(CCc2scnc2C)C1=O (configuration not stated)	x	x	n	x	x	x
Cc1c(-c2ccccc2)[nH]n2c(=O)c3c(nc12)CCCC3	n	n	n	n	25µM	n
c1ccc(OCCOCCSc2ncccn2)cc1	n	n	n	n	20µM	n
COc1cccc(CC(NC(C)=O)C(=O)NC2CCN(c3nc(C)cc(C)c3C#N)CC2)c1OC (configuration not stated)	n	n	n	n	28µM	n
O=C(CCSc1nc(-c2ccc3c(c2)OCO3)cc(C(F)(F)F)n1)NCc1ccccc1	n	n	n	n	n	n
COc1ccc(C2Nc3ccccc3C(=O)N2c2ccccc2)cc1CSc1ccccn1 (configuration not stated)	n	n	n	n	32µM	n
CCN(CC)c1ccc(/C=C2/SC(=O)N(C(C)C)C2=O)o1	u	u	n	n	x	11.2µM
CCOC(=O)c1c(-c2ccc(C)cc2)cn2ccccc12	n	n	n	u	13µM	n
COCCCNc1ncnc2sc(C(=O)N3CCOCC3)c(C)c12	x	x	n	x	x	x
O=C(COC(=O)c1ccccc1OCCOc1ccccc1)Nc1ccccc1Br	x	x	n	x	n	x
CC1(C)CC(=O)c2cc(-c3nc(-c4ccc(Cl)cc4)cs3)c(=O)n(-c3ccc(F)cc3)c2C1	x	x	n	x	40µM	n
Cc1ccc(-c2[nH]c(-c3ccccc3)nc2SCC(=O)NCC2CCCO2)cc1 (configuration not stated)	n	n	n	n	28µM!	n
Cc1cc(C=O)c(C)n1-c1sc2c(c1C(=O)O)CCCC2	n	n	n	n	n	n
O=[N+]([O-])c1ccc(NNC(=S)Nc2ccccc2)cc1	n	n	14.1µM	x	n	n
CCn1cc(S(=O)(=O)c2ccccc2)c(=O)c2cc(F)c(N3CCCCCC3)cc21	x	x	n	x	31.6µM	n
SMILES	Menin-MLL FL inh	MLL CXXC-DNA inh	PINK1 modulator	Menin-MLL TR inh	ClpP mod	Epigenetic reg
CC1CN(c2ncc(/C=N/NC(=O)c3ccccc3O)s2)CC(C)O1 (configuration not stated)	n	n	n	u	x	n
CNc1ncnc2sc(-c3ccccc3)cc12	n	n	n	u	14µM	n
O=C(O)CN1C(=O)/C(=C/c2ccc(N3CCCCC3)o2)SC1=S	u	u	n	x	n	n
CSc1ccccc1C(=O)Nc1cccc([N+](=O)[O-])c1	n	n	n	n	n	n[10.1 µM]
CN(C)CCNc1oc(-c2cccc(Cl)c2)nc1C#N	n	n	n	n	16µM	n
COc1ccc(-c2csc(NC(=O)c3cc(C)oc3C)n2)cc1OC	n	u	n	u	n	x
CCOc1ccccc1Nc1nnc(SCc2nnc(-c3cc(OC)c(OC)c(OC)c3)o2)s1	n	n	n	n	32µM	n
Cc1ccc(C(=O)Nc2cnn(-c3ccc(C(=O)N(C)Cc4n[nH]c5c4CCCC5)cc3)c2)c(C)c1	x	x	n	x	x	x
Cn1c(-c2ccc3nc(N)sc3c2)nc2cc(N)ccc21	n	n	n	n	10µM	n
CC(C)NC(=O)c1ccccc1N(Cc1ccccc1)S(C)(=O)=O	n	n	n	n	n	n
CN(C)c1ncc2nc(-c3ccc(F)cc3)c(=O)n(-c3ccccc3)c2n1	u	x	n	n	x	x
O=C(NC1CCC(n2cc(C(=O)NC3CC3)nn2)CC1)C(=O)c1ccccc1 (configuration not stated)	x	x	n	x	x	x
CCN(C(=O)COC(=O)c1oc2ccc(OC)cc2c1C)C1CCS(=O)(=O)C1 (configuration not stated)	x	x	n	x	8.9µM	x
COc1ccccc1-c1c(C)oc2c(CN3CCOCC3)c(O)ccc2c1=O	n	n	n	n	n	x
CCCC(=O)Nc1c(-c2ccc(OC)cc2)c(=O)c2ccccc2n1C	n	u	n	n	15.8µM	n
COc1ccccc1CN1CCOc2ccc(CN3CCC(Oc4cccnc4)CC3)cc2C1	x	x	n	x	x	x
CCOc1ccc(Cn2c(-c3ccc(OCC)c(OC)c3)nc3ccccc32)cc1OC	x	x	n	x	n	n
Nc1c(C(O)(C(F)(F)F)C(F)(F)F)ccc2ccccc12	u	n	n	u	28µM	n
O=C(NCCN1CCCC(O)C1)c1cc(COc2ccc(F)cc2Cl)on1 (configuration not stated)	n	n	n	n	n	x
O=C(O)c1cc2cc(OCc3ccccc3)ccc2[nH]1	n	n	n	n	28.2µM	n
CCC1CN(Cc2cn[nH]c2-c2ccccc2)Cc2cc(OC)ccc2O1 (configuration not stated)	x	x	n	x	x	x
Cc1oc(-c2ccccc2NC(=O)c2ccccc2)nc1CNC(=O)c1c(-c2ccccc2)noc1C	x	x	n	x	x	x
COc1ccc(-n2c(-c3ccc(Br)cc3)c[n+]3c2CCc2ccccc2-3)cc1	n	n	28µM	n	n	n
CCOC(=O)c1sc2nc(C)cc(C)c2c1N	n	n	n	n	28.2µM	n
COc1ccc2nc(C)cc(N/N=C/c3ccccc3)c2c1	x	x	n	x	n	x
N[C@@]1(C(=O)O)CO[C@H]2[C@H](C(=O)O)[C@H]21	n	x	x	n	x	n
O=C(O)CNC(=O)c1ccc2c(c1)OCCO2	n	n	12.6µM	n	n	n
